BAZ2B inh = qHTS Assay for Inhibitors of BAZ2B; Bromodomain adjacent to zinc finger domain protein 2B (Homo sapiens), Q9UIF8; AlphaScreen BAZ2B-H3K14Ac peptide displacement; Potency, µM (doses to about 114 µM), for the others: top-dose activity change, negative = inhibition, hits mostly inhibitors; 360,000 tested, 4.4% active; AID 504333, 2011; also: potency is read from the fitted curve at half-maximal effect; % is scaled to controls: 0 for no effect and ±100 for the full control effect; nearly all actives have a fitted effect of over 60% in size
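AlphaScreen displacement of biotin-H3(5-23)K14Ac peptide (50 nM final) from BAZ2B (50 nM final) in PBS pH 7.4, 0.01% Tween-20; complex preformed 30 min RT, then compounds (top 110 uM) 30 min RT, beads 20 min dark.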
PLK1 PBD inh = qHTS for Inhibitors of PLK1-PDB (polo-like kinase 1 - polo-box domain): Primary Screen; Serine/threonine-protein kinase PLK1 (Homo sapiens), P53350; AID 720504, 2013; Plk1 PBD binding of FITC phosphopeptide, fluorescence polarization; Potency, µM, for the others: max response, negative = inhibition, hits mostly inhibitors; 360,000 tested, 2.8% active; also: potency is read from the fitted curve at half-maximal effect; series mostly up to about 57 µM; % is scaled to controls: 0 for no effect and ±100 for the full control effect; nearly all actives have a fitted effect of over 65% in size
Target sequence (P53350 whole entry, looked up, the tested form may be a part): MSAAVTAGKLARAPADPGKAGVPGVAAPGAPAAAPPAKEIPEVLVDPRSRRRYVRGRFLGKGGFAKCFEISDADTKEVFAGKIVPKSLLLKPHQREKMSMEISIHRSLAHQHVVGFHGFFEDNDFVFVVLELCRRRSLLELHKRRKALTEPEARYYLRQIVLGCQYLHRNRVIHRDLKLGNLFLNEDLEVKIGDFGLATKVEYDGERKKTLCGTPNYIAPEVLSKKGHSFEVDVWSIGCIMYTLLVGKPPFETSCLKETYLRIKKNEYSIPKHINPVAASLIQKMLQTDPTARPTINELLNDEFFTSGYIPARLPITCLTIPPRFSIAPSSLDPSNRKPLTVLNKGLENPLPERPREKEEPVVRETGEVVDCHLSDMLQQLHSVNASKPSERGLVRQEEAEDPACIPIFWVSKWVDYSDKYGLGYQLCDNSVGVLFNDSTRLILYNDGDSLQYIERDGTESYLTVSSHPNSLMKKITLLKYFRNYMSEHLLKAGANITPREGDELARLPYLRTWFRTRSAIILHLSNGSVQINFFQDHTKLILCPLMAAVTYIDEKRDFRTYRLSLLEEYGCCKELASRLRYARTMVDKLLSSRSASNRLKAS
HP1b chromo inh = HTS for Inhibitors of HP1-beta Chromodomain Interactions with Methylated Histone Tails; Chromobox protein homolog 1 (Homo sapiens), P83916; AlphaScreen HP1-beta / biotin-H3K9me3 peptide binding; Potency, µM (top dose mostly 114 µM), inactives show at the top dose activity change, negative = inhibition, hits mostly inhibitors; 390,000 tested, 0.56% active; AID 540317, 2011; also: potency is read from the fitted curve at half-maximal effect; nearly all actives have a fitted effect of over 70% in size
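AlphaScreen: HP1-beta (50 nM) preformed 30 min with biotin-H3(1-18)K9me3 peptide (50 nM) in PBS pH 7.4, 0.01% Tween-20. Compound added for 30 min at RT, then streptavidin donor/nickel chelate acceptor beads (10 ug/mL) for 30 min.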
G9a inh = qHTS Assay for Inhibitors of Histone Lysine Methyltransferase G9a; Histone-lysine N-methyltransferase EHMT2 (Homo sapiens), Q96KQ7; G9a H3K9 monomethylation, AlphaScreen, 2 h; Potency, µM (highest dose often 102 µM), for the others: at the top dose activity, negative = inhibition, hits mostly inhibitors; 350,000 tested, 8.8% active; also: potency is read from the fitted curve at half-maximal effect; % is scaled to controls: 0 for no effect and ±100 for the full control effect; nearly all actives have a fitted effect of over 75% in size
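G9a (20 nM) was preincubated 15 min with compound, then reacted 2 h at room temperature with 500 nM biotin-H3K9 peptide and 20 µM SAM. Monomethyl-H3K9 detected by AlphaScreen using anti-H3K9me1 antibody.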
JMJD2A Tudor = qHTS Assay for Inhibitors of JMJD2A-Tudor Domain | Potency, µM (titrated, usually from 114 µM), for inactives: top-dose activity change, negative = inhibition, most hits filed as inhibitors | AID 504339, 2011 | AlphaScreen JMJD2A-Tudor / H3K4me3 peptide binding | 390,000 tested, 4.4% active; also: potency is read from the fitted curve at half-maximal effect; % is scaled to controls: 0 for no effect and ±100 for the full control effect; nearly all actives have a fitted effect of over 50% in size
PI5P4Ka inh = qHTS for Inhibitors of phosphatidylinositol 5-phosphate 4-kinase (PI5P4K) | Phosphatidylinositol 5-phosphate 4-kinase type-2 alpha (Homo sapiens), P48426 | PI5P4Kalpha enzyme, ADP-Glo luminescence, 60 min; hits give low values | max response, % | 330,000 tested, 1.2% active; active = max response of -50% or lower; inconclusive = between -30% and -50%; inactive = -30% or higher; also: value at the top dose of about 77 µM; % is scaled to controls: 0 for no effect and ±100 for the full control effect
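Luminescence from ADP-Glo served as readout of PI5P4Kalpha activity in a qHTS format. Reaction: enzyme, substrate, compound, ATP at 5 microM final, 60 min at RT.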
Starred values were filed as active, the others as inactive; ? = inconclusive; / = no result given; ! = repeats disagree; [ ] = another dose, or the depositor's remark. Shown are actives, neighbours in structure and some others; about 12% of the full set was active somewhere. Unless noted, calls follow the shape of the dose curve; as a rule, active = well fitted curve in the direction sought with a large enough effect; inconclusive = small, poorly fitted or top-dose-only effect, or another doubt; inactive = no such curve, though single readings can be large; an effect the other way counts as inactive or inconclusive.

SMILES	BAZ2B inh	PLK1 PBD inh	HP1b chromo inh	G9a inh	JMJD2A Tudor	PI5P4Ka inh
O=C(CCS(=O)(=O)c1ccc(F)cc1)Nc1nccs1	/	-9.6%	/	/	/	0.1
CC(C)(C)c1cc(Br)c(O)c(N=Nc2ccc(S(=O)(=O)N3CCOCC3)cc2)c1	7.94µM*	4.6%	?	14.1µM*	5.62µM*	-1.5
CN(C(=O)CSc1nnc(-c2ccco2)n1N)C1CCCCC1	0.1%	-13.8%	39.9%	-0.5%	-6.3%	0.5
CC(C)Cc1ccc(CC(=O)O)cc1	/	/	/	11.2µM*	/	/
CCOC(=O)c1c(CNCCN(CC)CC)n(C)c2cc(Br)c(OC)cc12	?	-11.7%	-5.2%	79.4µM*	-31.3%	-17.0
CC(C)Cn1c(-c2csc3ccccc23)n[nH]c1=S	-8.6%	-12.2%	1.9%	?	79.4µM*	9.1
O=C(O)C1CC=CCC1C(=O)N1CCc2ccccc21 (stereo not drawn)	?	-24.7%	-16.4%	12.6µM*	?	-11.9
O=C1CCC(=O)N1OCCOc1ccc2c(c1)CCC2	10.5%	0.7%	41.3%	-28.2%[12.7 µM]	-7.8%	2.0
Cc1ccc(-n2nc3c(N4CCC(C(=O)NC5CCC(C)CC5)CC4)nnc(C)c3c2C)cc1 (stereo not drawn)	-2.1%	/	8.1%	-1.4%[59 µM]	-21.7%	/
COc1ccc(NC(=O)c2ccc(COc3ccccc3Br)o2)cc1OC	?	-2.8%	-14.6%	-15.0%[2.33 µM]	-34.8%	11.1
CN(C(=O)c1ccc2c(c1)N(Cc1ccccc1F)C(=O)c1ccccc1S2(=O)=O)C1CCCCC1	-19.4%	/	32.0%	-17.6%[59 µM]	-19.9%	/
CCC(C)N1CCC2(CC1)N=c1c(c3c4c5c(C)c(O)c3c(O)c1=NC(=O)C(C)=CC=C[C@H](C)[C@H](O)[C@@H](C)[C@@H](O)[C@@H](C)[C@H](OC(C)=O)[C@H](C)[C@@H](OC)C=CO[C@@](C)(O5)C4=O)N2 (stereo partly drawn)	50.1µM*	-5.8%	-23.6%	?	?	-0.8
COc1cccc(C2C(C#N)=C(N)SC(c3ccccc3)C2[N+](=O)[O-])c1 (stereo not drawn)	50.1µM*	-6.9%	-12.9%	?	?	1.5
O=C(NCc1cccs1)c1ccc(Cn2c(SCc3ccccc3)nc3cccnc32)cc1	-7.1%	/	5.8%	-22.7%[59 µM]	-26.7%	/
CCOC(=O)c1[nH]c(C)c(/C(O)=C2\C(=O)C(=O)N(CCN3CCOCC3)C2c2cccs2)c1C (stereo not drawn)	-8.1%	-12.6%	12.2%	44.7µM*	?	0.0
Cc1cccc(C)c1N1C(=O)c2ccccc2NC(=O)C1C(=O)NCCc1ccccc1 (stereo not drawn)	/	-10.0%	/	/	/	1.4
Cc1ccc(S(=O)(=O)N2CCN=C2SCc2ccccc2)cc1	34.0%	29.9µM*	30.8%	118.1%	35.4%	0.9
COc1cc(NC(=O)c2noc3c2CC(C)CC3)c(OC)cc1Cl (stereo not drawn)	3.4%[57.1 µM]	/	13.0%	-21.8%[59 µM]	-12.3%	/
CCCC1c2ccc(C)n2CCN1C(=O)Nc1ccccc1Cl (stereo not drawn)	-6.0%	-2.7%	-8.5%	-9.5%[59 µM]	-25.6%	-3.3
CCC(C)NCc1ccc(C(=O)OC)o1 (stereo not drawn)	-19.7%	23.8µM*	?	-1.6%[12.7 µM]	?	-14.9
CC(=O)c1c(COC(=O)c2cccc(C)c2)nc2ccccc2[n+]1[O-]	-25.4%	-4.0%	11.2%	?	?	1.7
COc1cc(/C=C2\C(=N)N3N=CSC3=NC2=O)cc(Br)c1OC(=O)c1ccco1	-29.4%	?	30.0%	?	-27.1%	-80.9*
CCOC(=O)c1cccc(NC(=O)c2ccc3nc(CCc4ccccc4)oc3c2)c1	-28.8%	/	7.6%[57 µM]	-5.2%[59 µM]	-13.1%	/
CCC(=O)c1ccccc1OCCCN1CCC(Cc2ccccc2)CC1	-34.3%	3.5%	?	39.8µM*	35.5µM*	-3.3
CC1Cc2ccccc2N1C(=O)COC(=O)c1ccc([N+](=O)[O-])o1 (stereo not drawn)	/	-19.6%	11.8%	/	-17.8%	-7.3
